# Measurements as given in the supplement of paper PMC6555819.
# Key:
# Assay in all cases: PBM binding z-score (relative to random genomic background probes); higher = stronger binding; sequences stand for … in GC…GCGATTGACAGCGTAGAATGAAGG
# [1] = tested on: PPARg:RXRa DBDmut IVT, anti-RXR (DBD mutation: RXRa K156A/R161A, NR concentration 270 nM, RXRa partner concentration 90 nM)
# Method in brief: (§1)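 Ligand-free nuclear receptor dimers were applied to custom Agilent 4×180K protein-binding microarrays whose double-stranded probes carried direct-repeat seeds, single-nucleotide variants, half-site ablations and random human genomic background sequences in 34-nt variable regions. Incubation lasted 1 h. Binding z-scores were computed against the random background probes from regression-normalized fluorescence.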
# [2] = tested on: PPARg:RXRa IVT, anti-PPARg (NR concentration 270 nM, RXRa partner concentration 90 nM)
# Method in brief: as §1
# [3] = tested on: PPARg DBDmut:RXRa IVT, anti-PPARg (DBD mutation: PPARg1 K132A/R137A, NR concentration 270 nM, RXRa partner concentration 90 nM)
# Method in brief: as §1
# [4] = tested on: PPARg DBDmut IVT, anti-PPARg (DBD mutation: PPARg1 K132A/R137A, NR concentration 270 nM)
# Method in brief: as §1
# [5] = tested on: PPARg homodimer (NR concentration 180 nM)
# Method in brief: as §1
# [6] = tested on: PXR:RXRa (NR concentration 270 nM, RXRa partner concentration 90 nM)
# Method in brief: as §1
# [7] = tested on: PXR homodimer (NR concentration 270 nM)
# Method in brief: as §1
# [8] = tested on: RARa:RXR (NR concentration 270 nM, RXRa partner concentration 90 nM)
# Method in brief: as §1
# [9] = tested on: RARa homodimer (NR concentration 270 nM)
# Method in brief: as §1
# [10] = tested on: RARb:RXRa (NR concentration 270 nM, RXRa partner concentration 90 nM)
# Method in brief: as §1
# [11] = tested on: RARb homodimer (NR concentration 270 nM)
# Method in brief: as §1
# [12] = tested on: RARg:RXRa (NR concentration 270 nM, RXRa partner concentration 90 nM)
# Method in brief: as §1
# [13] = tested on: RARg homodimer (NR concentration 270 nM)
# Method in brief: as §1
# [14] = tested on: RXRa DBDmut IVT, anti-RXR (DBD mutation: RXRa K156A/R161A, NR concentration 90 nM)
# Method in brief: as §1
# [15] = tested on: RXRa homodimer (NR concentration 180 nM)
# Method in brief: as §1
# [16] = tested on: THRa:RXRa (NR concentration 90 nM, RXRa partner concentration 90 nM)
# Method in brief: as §1
# [17] = tested on: THRa homodimer (NR concentration 90 nM)
# Method in brief: as §1
# [18] = tested on: VDR:RXRa (NR concentration 270 nM, RXRa partner concentration 90 nM)
# Method in brief: as §1
# [19] = tested on: VDR homodimer (NR concentration 270 nM)
# Method in brief: as §1
Sequence,PBM binding z-score [1],PBM binding z-score [2],PBM binding z-score [3],PBM binding z-score [4],PBM binding z-score [5],PBM binding z-score [6],PBM binding z-score [7],PBM binding z-score [8],PBM binding z-score [9],PBM binding z-score [10],PBM binding z-score [11],PBM binding z-score [12],PBM binding z-score [13],PBM binding z-score [14],PBM binding z-score [15],PBM binding z-score [16],PBM binding z-score [17],PBM binding z-score [18],PBM binding z-score [19]
CCGACTGGGGCAGAAAGGTTACGATACCATCCGG,1.98,2.35,-0.302,-0.0493,1.17,1.39,-0.337,1.72,-0.00415,1.92,2.38,1.96,1.37,-0.562,2.09,1.15,-0.229,1.2,-0.0227
CGTCAAAGTGCAACTAAGGTAACGTAAAGCACGC,0.000169,0.492,-0.123,-0.228,0.0705,1.55,0.00934,2.04,-0.027,2.07,1.18,1.58,1.59,1.13,0.815,4.99,1.18,0.866,0.128
CCTATTAGTTGACCATAAGGGCAGCCGAAGCTCG,0.366,0.178,-0.234,-0.298,1.6,0.00471,0.575,0.385,1.64,1.29,1.55,0.749,0.64,0.252,0.392,1.36,0.892,0.304,0.242
TCAGATAGGTAATACAGGTGAAAGTCGGCATCTA,2.72,1.82,0.894,0.382,0.675,0.557,0.387,0.619,1.19,0.567,0.54,0.562,0.364,1.27,1.03,0.795,0.181,0.887,0.187
ATCTCTAGGTACCCAAGTTCAGTGAATGCCGAAC,0.72,1.02,0.772,0.793,0.883,1.76,1.62,0.698,0.262,1,1.41,0.712,0.515,1.14,0.528,0.968,0.385,2.1,2
AGAATGTGGTTATTAAGATCAGGGAATTGCGGTC,0.321,0.232,0.301,1.09,1.35,-0.0244,0.763,0.105,1.37,0.11,0.199,-0.113,0.223,-0.0893,0.0791,0.147,0.17,0.251,0.201
TGAATGAGGTTAAAGATCAGGGGACGTGGCGTCG,2.48,3.35,1.21,0.582,1.75,1.7,-0.086,3.31,0.0279,2.11,1.02,2.29,1.31,1.01,3.57,2.83,0.742,1.88,0.974
TCGAGTAGGTTAGTCGGGGCATTCATCCAACATA,2.52,2.11,0.0178,-0.145,0.384,0.279,0.0478,0.5,-0.336,0.665,0.534,-0.0149,0.214,0.518,0.053,1.19,0.047,2.37,0.435
AGTCAACGTTCACTAGGTAACGTAAGATTCAGCT,2.07,2.83,0.496,0.783,-0.0596,-0.163,-0.41,-0.184,-0.305,0.64,0.0524,0.418,0.444,0.205,0.197,0.401,0.11,-0.186,-0.293
TCTTGTAGATCAACATGAGGTTAAGAAAGATCGA,1.66,1.07,1.29,1.12,-0.107,1.22,-0.155,1.53,0.226,0.619,0.695,1.12,0.455,0.475,1.27,2.18,0.657,1.1,0.413
TAGCCTAGGTCAGATCGGGCCAGTATCCGCTATA,0.546,1.41,-0.474,-1.24,0.0691,0.834,-0.885,1.1,-1.32,3.02,2.26,2.39,3.37,-0.366,1.35,4,0.15,0.43,-0.329
GCTAGTTGGTCAGTAATAGGTCACACACCGGTCG,1.6,2.79,-0.0555,-0.765,1.88,2.1,0.429,2.93,0.809,2.57,3.86,3.12,2.58,0.228,2.43,2.06,0.841,1.73,0.317
TCTTGTATATCAGCAGGTTAAGAAAGCTGGCCAA,2.07,0.6,0.115,0.41,0.718,0.584,0.0851,0.998,0.982,0.687,0.756,0.511,0.266,1.05,0.75,0.759,0.0914,0.851,0.143
CGTCCAAGGTCAGAGACGTCAGTGAATGCCGAGT,2.2,1.74,-0.306,-0.0249,1.43,2.14,0.599,2.75,0.197,4.37,3.39,4.24,4.6,2.62,3.33,3.24,1.49,2.76,1.24
CCTTACGGGTCACGAGGCTATAGCACGACGAGCG,3.61,4.78,0.556,-0.248,1.81,3.26,-0.243,4.45,0.264,4.23,3.24,5.45,5,0.992,6.22,3.16,0.466,3.93,0.849
